# Tau ThT inhib = inhibitors of human tau fibril formation, thioflavin T binding; AID 1460; actives 2.1% (n = 270,000); recombinant tau K18 P301L, heparin-induced fibrillization, ThT fluorescence; Potency, µM (top dose mostly 57.4 µM), for the others: top-dose activity, negative = inhibition, actives largely listed as inhibitors; note: potency is the fitted concentration of half-maximal effect; nearly all actives have a fitted effect of over 55% in size
# Target sequence (P10636 561-689 P618L limits assumed): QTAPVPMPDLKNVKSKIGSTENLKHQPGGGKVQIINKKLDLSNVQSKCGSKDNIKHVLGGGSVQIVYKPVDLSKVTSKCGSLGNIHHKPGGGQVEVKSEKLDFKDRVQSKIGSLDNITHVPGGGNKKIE
#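 Using a mix of unlabeled (15 uM) and Alexa 594-labeled (0.24 uM) tau K18 P301L, heparin-triggered fibrillization over 6 hr at 37 C was scored by ThT fluorescence.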
# Sfp PPTase inh = inhibitors of Bacillus subtilis Sfp phosphopantetheinyl transferase; Biochemical Sfp PPTase activity, qHTS; Potency, µM, without a hit: largest response in the series, negative = inhibition, hits mostly inhibitors; actives 3.5% (n = 310,000); Q9F4F7;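 note: the enzyme is Sfp with the accession as filed and its product quenches rhodamine fluorescence; potency is the fitted concentration of half-maximal effect; 0% = enzyme reaction without inhibitor and -100% = no enzyme wells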
#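 Step 1, compound plus 15 nM Sfp-PPTase, 15 min, room temperature. Step 2, add rhodamine-CoA (5 uM) and BHQ-2-YbbR (12.5 uM). Step 3, read 525/598 nm fluorescence at 0 and 30 min.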
# FBPA coupling cs = inhibits coupling enzyme system, counter-screen for aldolase hits | actives 0.67% (n = 290,000) | activity change, negative = inhibition, % at 58.2 µM, hits read low | coupling enzyme system counterscreen, AmpLite Red fluorescence; in the data active = activity change below about -30%
#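 Counterscreen of the coupled detection system alone, without aldolase: glyceraldehyde-3-phosphate coupling enzymes plus AmpLite Red readout. Compounds at 57.5 uM final, 10 min RT preincubation, 20 min RT reaction, fluorescence 525/598 nm.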
# Tau fluor cs = counter-screen for tau fibril formation inhibitors. actives 0.93% (n = 280,000). tau K18 P301L Alexa594 fluorescence, heparin fibrillization. Potency, µM (highest dose often 57.7 µM), without a hit: top-dose activity change, negative = decrease; note: potency is the fitted concentration of half-maximal effect; nearly all actives have a fitted effect of over 55% in size
#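 Human tau K18 P301L (15 uM unlabeled, 0.24 uM Alexa 594-labeled) in 100 mM sodium acetate pH 7 with 20 uM heparin, 6 hr at 37 C. ThT 30 uM added, 1 hr ambient; Alexa 594 FP and total fluorescence read at 555/632 nm.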
# Tau fibril FP = tau fibrillization inhibition (FP); P10636; K18 P301L tau heparin fibrillization, Alexa594 FP, 6 h; Potency, µM (series often up to 57.7 µM), inactives show at the highest dose activity, negative = inhibition, usual class: inhibitors; actives 0.39% (n = 280,000); AID 1468; note: potency is the fitted concentration of half-maximal effect; nearly all actives have a fitted effect of over 55% in size
#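 K18 P301L tau (15 uM unlabeled/0.24 uM Alexa 594-labeled, final) + compound + heparin 20 uM final; 100 mM NaOAc pH 7; 6 hr 37 C; ThT 30 uM final added, 1 hr RT; FP ex 555/em 632 nm.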
# * hit, by the source's call; ? = inconclusive; . = no result given; [ ] = dose if it differs, or a comment. An excerpt weighted towards active compounds, which were near 5.2% of everything screened. Unless noted, calls come from the whole dose curve; as a rule, active = well fitted curve in the direction sought with a large enough effect; inconclusive = small, poorly fitted or top-dose-only effect, or another doubt; inactive = no such curve, though single readings can be large; an effect the other way counts as inactive or inconclusive. Unless noted, % is set by controls: 0 for no effect and ±100 for the full control effect.
SMILES,Tau ThT inhib,Sfp PPTase inh,FBPA coupling cs,Tau fluor cs,Tau fibril FP
Cc1ccc(-c2noc(-c3ccc(NC4CCCC4)c([N+](=O)[O-])c3)n2)cc1,-16.0%,.,.,-10.2%,-2.3%
COc1ccc(C(=O)Nc2ccccc2C(=O)OCc2cc(=O)n3c4c(sc3n2)CCCC4)cc1,-4.3%,.,.,-6.0%,-6.2%
CC(C)[C@@H](CC(=O)N[C@@H]1CCCC[C@H]1C(=O)N[C@H](CC(=O)N[C@@H](CCC(=O)O)CC(=O)O)Cc1ccccc1)NC(=O)C[C@H](CO)NC(=O)[C@@H]1CCCC[C@H]1N,-2.2%,10.1%,1.2,2.0%,8.0%
Nc1c(C(=O)NCC2CCCO2)sc2nc3c(c(-c4ccco4)c12)CC/C3=C\c1ccco1 (stereo unspecified),15.8µM*,31.6µM*,-16.0,?,?
Cn1c(=O)c2[nH]c(N=NNc3ccccc3F)nc2n(C)c1=O,14.1µM*,25.1µM*,-4.7,?,?
CCOC(=O)c1c(C)[nH]c(C(=O)OCc2ccccc2)c1C,.,21.8%,.,.,.
COc1ccc(C(=O)NC(=S)Nc2ccc(N3CCCC3)cc2)cc1,?,8.5%,0.3,-21.8%,1.9%
C/C=C/c1ccc(O)c(OC)c1,.,-11.0%,.,.,.
CC1(C)c2ccccc2-n2c1cc1oc(=O)cc(O)c1c2=O,.,89.1µM*,-6.2,14.4%,2.0%
CCOc1ccc(NC(=O)C(c2ccccn2)N(C(=O)CCl)c2ccc(OC)cc2)cc1 (stereo unspecified),13.9%,14.1µM*,-42.5*,7.5%,10.9%
COC(=O)C1=C(C)NC(=S)NC1c1ccc(-c2cc(Cl)ccc2Cl)o1 (stereo unspecified),-3.1%,39.8µM*,0.3,-11.0%,-17.0%
C=C1CC[C@H](O)C/C1=C/C=C1\CCC[C@]2(C)[C@H]1CC[C@H]2[C@@H](C)/C=C\[C@@H](C)C(C)C,.,?,-5.8,.,.
COc1ccc(Cl)cc1NC(=S)Nc1cccnc1,-6.3%,25.1µM*,1.3,-16.6%,-9.1%
Cc1ccc(/C=C/C(=O)NCc2ccc(S(N)(=O)=O)cc2)o1,25.1µM*,3.55µM*,-6.3,-15.9%,?
CC1(C(=O)O)CCC2(C)CCC3(C)C(=CC(=O)C4C5(C)CCC(O)C(C)(C)C5CCC43C)C2C1 (stereo unspecified),.,3.3%,.,.,.
Cc1ccc2cccc(OCC(=O)NCc3ccco3)c2n1,2.4%,28.2µM*,1.2,5.2%,-0.4%
CN1CCN(CC(O)Cn2c3ccccc3c3ccccc32)CC1 (stereo unspecified),.,50.1µM*,-2.0,.,.
Cc1ccccc1Nc1nnc(-c2ccc(C)c(S(=O)(=O)N3CCCCC3)c2)c2ccccc12,?,.,.,-1.5%,-2.7%
COc1cccc(/C=C/C(=O)OCC(=O)c2c[nH]c3ccccc23)c1OC,-7.9%,6.3%,-0.6,?,?
O=C(Nc1ccc([N+](=O)[O-])cc1Cl)c1cc(Cl)ccc1O,7.08µM*,0.3%,-2.9,?,6.4%
COc1ccccc1-c1noc(CCCC(=O)Nc2cccc(C(F)(F)F)c2)n1,-0.2%,.,.,-22.7%,-8.0%
COc1cccc(Cc2nc3ccccc3nc2SCC(=O)NCc2ccc(C)cc2)c1,3.2%,.,.,-0.5%,-2.4%
CC[C@H](C)[C@H](NC(=O)[C@H](Cc1ccccc1)NC(=O)[C@H](CC(C)C)NC(=O)[C@H](CCSC)NC(=O)[C@H](CCC(=O)O)NC(=O)[C@H](CCC(=O)O)NC(=O)[C@H](CC(=O)O)NC(=O)[C@H](CO)NC(=O)[C@@H]1CCCN1C(=O)[C@H](CCCCN)NC(=O)[C@@H](N)[C@@H](C)O)C(=O)N[C@@H](Cc1ccc(O)cc1)C(=O)NCC(=O)N[C@@H](Cc1cnc[nH]1)C(=O)N[C@@H](Cc1ccc(O)cc1)C(=O)N[C@@H](CCCCN)C(=O)N[C@@H](CCC(N)=O)C(=O)N[C@@H](C)C(=O)N[C@H](C(=O)N[C@H](C(=O)NCC(=O)N[C@@H](CC(=O)O)C(=O)N[C@H](C(=O)N[C@@H](CC(N)=O)C(=O)N[C@H](C(=O)N[C@@H](CCC(=O)O)C(=O)N[C@@H](CCCNC(=N)N)C(=O)N1CCC[C@H]1C(=O)NCC(=O)N[C@@H](CCSC)C(=O)N[C@@H](CC(C)C)C(=O)N[C@@H](CC(=O)O)C(=O)N[C@@H](Cc1ccccc1)C(=O)N[C@H](C(=O)O)[C@@H](C)O)[C@@H](C)O)[C@@H](C)CC)C(C)C)[C@@H](C)O,.,-3.7%,0.7,.,.
COC(=O)C1=C(C(=O)OC)[C@@H]2N(Cc3ccccc3)c3ccccc3[C@@]23C[C@@H](C(=O)OC)N(S(=O)(=O)c2ccc4c(c2)OCCN4C)C3=N1,3.4%[11.5 µM],-8.7%,-4.3,-8.4%[11.6 µM],6.3%[11.6 µM]
CC1CCN(C(=S)c2ccc([N+](=O)[O-])cc2)CC1,?,44.7µM*,5.5,-11.2%,-8.8%
SMILES,Tau ThT inhib,Sfp PPTase inh,FBPA coupling cs,Tau fluor cs,Tau fibril FP
CCC(=O)/C=C1/Sc2ccc(OC)cc2N1CCO,-2.5%,-1.8%,0.4,-5.6%,1.4%
CCCCCCn1c(SCCCC)nc2c1c(=O)[nH]c(=O)n2C,-13.2%,12.8%,-1.8,-1.9%,-1.7%
O=C(NCc1ccc(F)cc1)c1ccc(CS(=O)(=O)c2ccc(Cl)cc2)o1,8.4%,.,.,-6.8%,0.7%
CCN1C(=O)c2ccccc2Sc2ccc(NC(=O)Nc3ccccc3OC)cc21,7.4%,.,.,?,?
CC[C@H](C)[C@H](NC(=O)[C@H](CCCNC(=N)N)NC(=O)[C@@H]1CCCN1C(=O)[C@H](Cc1ccccc1)NC(=O)[C@H](Cc1cnc[nH]1)NC(=O)[C@H](CCCNC(=N)N)NC(=O)[C@@H](NC(=O)[C@H](C)NC(=O)[C@H](CCC(=O)O)NC(=O)[C@H](CC(N)=O)NC(=O)[C@@H](N)CCCCN)C(C)C)C(=O)N[C@@H](Cc1c[nH]c2ccccc12)C(=O)N[C@@H](CC(C)C)C(=O)O,.,5.5%,-0.9,.,.
CCOCCCNC(=O)c1c[nH]c2ccc(S(=O)(=O)Nc3cccc(OC)c3)cc2c1=O,0.0%,12.5%,6.1,3.0%,0.8%
COc1cc(NC(=O)C2C3C=CC(C3)C2C(=O)O)ccc1NC(=O)c1ccccc1 (stereo unspecified),.,89.1µM*,2.9,.,.
O=C(O)c1ccc(N2C(=O)/C(=C/c3ccc(-c4ccc([N+](=O)[O-])cc4)o3)C=C2c2ccccc2)cc1,4.47µM*,50.1µM*,4.5,?,?
COc1ccc(C(=O)n2nc(-c3ccco3)nc2N)cc1OC,?,-2.4%,-1.2,-14.6%,?
CC(=O)c1ccc(N(C)C)cc1,-9.4%,9.0%,-1.1,-4.7%,6.5%
O=C(O)/C=C/c1ccc([N+](=O)[O-])o1,-7.5%,12.5%,5.9,-4.0%,-2.8%
COc1ccc(NS(=O)(=O)c2ccc3[nH]c4c(c3c2)CCCC4)c(OC)c1,-6.5%,.,.,15.8µM*[quencher],14.7%
Cc1ccc(C)c(NS(=O)(=O)c2cc3c(cc2Cl)NC(=O)CO3)c1,-17.1%,.,.,14.1µM*[quencher],2.3%
Fc1cccc(NC(=S)NCc2ccc(Cl)cc2)c1,7.0%,7.2%,1.8,-25.9%,-13.0%
Cc1cccc(-n2c3nc(=O)[nH]c(=O)c-3cc3cc([N+](=O)[O-])ccc32)c1,?,-17.6%,-8.2,-7.4%,1.8%
Cc1cc(=O)oc2cc(Oc3ccc([N+](=O)[O-])cc3[N+](=O)[O-])ccc12,?,-5.1%,5.9,12.6µM*[quencher],-0.1%
CC1=CN2C(=N)/C(=C/c3ccc(Sc4ccc(C)cc4)o3)C(=O)N=C2S1,7.94µM*,-13.2%,0.2,?,-4.8%
COC(=O)c1cccc(NC(=O)c2cccnc2C(=O)O)c1C,-16.5%,79.4µM*,-2.3,-12.3%,1.8%
O=C(NCCn1cc(SCc2ccc(F)cc2)c2ccccc21)c1c(F)cccc1F,?,-2.8%,-38.8*,?,-1.6%
CC(C)c1ccc(N2CCN(C(=O)c3ccccc3NC(=O)/C=C\C(=O)O)CC2)cc1,-25.5%,79.4µM*,-0.2,-12.6%,-1.0%
COC(=O)N1[C@H]2CC[C@@]3(C)C=C(C)O[C@]1(C)C3c1ccccc12,-4.5%,-3.9%,-2.3,-7.7%,-1.3%
CCCCCc1cc(=O)oc2c(C(CCN3CCCC(C)C3)c3ccc(N(C)C)cc3)c(OC)cc(OC)c12 (stereo unspecified),?,56.2µM*,1.4,?,0.1%
CCOC(=O)c1ccc(NS(=O)(=O)c2ccc3[nH]c(=O)[nH]c3c2)cc1,-17.5%,22.4µM*,0.1,-6.3%,-5.7%
